High-throughput results as filed in PubChem BioAssay.
Shown are actives, neighbours in structure and some others; about 3.5% of the full set was active somewhere.
GPR151 activ: activators of human GPR151, primary screen, cell-based, PathHunter beta-arrestin, luminescence. G-protein coupled receptor 151 (Homo sapiens), Q8TDV0. PathHunter beta-arrestin GPR151 cells. activation, % at 11.2 µM. 650,000 compounds, 1% hits; in the data active = activation above about 4.9%;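 note: 0% = median of compound wells and 100% = cells with positive control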
Target sequence (Q8TDV0 whole entry, looked up): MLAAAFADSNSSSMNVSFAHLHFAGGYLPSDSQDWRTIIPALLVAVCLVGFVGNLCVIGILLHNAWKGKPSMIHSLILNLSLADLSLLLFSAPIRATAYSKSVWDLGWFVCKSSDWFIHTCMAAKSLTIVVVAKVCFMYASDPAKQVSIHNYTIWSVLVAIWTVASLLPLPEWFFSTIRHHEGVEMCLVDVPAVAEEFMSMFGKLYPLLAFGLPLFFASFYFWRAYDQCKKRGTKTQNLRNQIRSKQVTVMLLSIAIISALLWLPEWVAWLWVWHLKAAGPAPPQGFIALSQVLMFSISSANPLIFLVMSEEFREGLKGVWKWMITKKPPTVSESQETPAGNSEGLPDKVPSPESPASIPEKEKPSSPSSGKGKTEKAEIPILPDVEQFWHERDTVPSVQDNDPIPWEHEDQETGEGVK
FBW7 activator: FBW7 E3 ligase activators, primary screen, biochemical, AlphaScreen, human | AlphaScreen FBW7–phospho-cyclin E peptide binding, activator screen | normalized activity (activation), % at 26.1 µM | 650,000 compounds, 0.13% hits | AID 1259310, 2017; in the data active = normalized activity above about 1.9%;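 note: purified mutant Fbw7 with reduced substrate affinity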
MITF inh: MITF inhibitors, primary screen, biochemical, AlphaScreen, human; Microphthalmia-associated transcription factor (Homo sapiens), O75030; AlphaScreen MITF homodimerization, bead proximity signal; inhibition, % at 2.6 µM; 650,000 compounds, 0.91% hits; AID 1259374, 2018; in the data active = inhibition above about 50%;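 note: 0% = vehicle wells with protein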
TEAD-YAP block: TEAD-YAP interaction inhibition, primary screen, TEAD-YAP interaction inhibitor project, luminescence, HEK-TIYL cells | 640,000 compounds, 1.4% hits | TEAD-Gal4/YAP UAS-luciferase luminescence | inhibition, % at 9.12 µM | AID 1259422, 2018; in the data active = inhibition above about 32%;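 note: 0% = median of test compound wells and 100% = reference inhibitor wells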
Numbers without * were called inactive.

Results for COc1cccc(C2=NN3C(C2)c2cccc(OC)c2OC3c2cccc(Cl)c2)c1 (centres undefined) ?
GPR151 activ: 1; FBW7 activator: 0; MITF inh: 4; TEAD-YAP block: 29

What do the screens show for `CCOC(=O)CSc1ccc(C(=O)OCC)cc1[N+](=O)[O-]`?
GPR151 activ: -2; FBW7 activator: 0; MITF inh: 3; TEAD-YAP block: 9

What do the screens show for `CCc1c(C(=O)N2CCN(c3cccc(OC)c3)CC2)[nH]c(C)c1C(C)=O`?
GPR151 activ: 0; FBW7 activator: 0; MITF inh: 8; TEAD-YAP block: 54*

What do the screens show for `Cc1cccc(-n2ncc3c(N4CCCCCC4)ncnc32)c1`?
GPR151 activ: -5; FBW7 activator: 0; MITF inh: -4; TEAD-YAP block: 74*

What do the screens show for `O=C(Cc1ccc(F)cc1)N1CC[C@@H]2[C@H](CCCN2C(=O)c2ccsc2)C1`?
GPR151 activ: -2; FBW7 activator: 0; MITF inh: -7; TEAD-YAP block: -9

What do the screens show for `CCOc1ccc(NC(=O)c2oc3ccccc3c2NC(=O)c2ccco2)cc1`?
GPR151 activ: 0; FBW7 activator: 2.6*; MITF inh: 1; TEAD-YAP block: 5

How did COc1ccc(CCN2CCC(NCC3CC3)CC2)cc1 do in these assays?
GPR151 activ: 0; FBW7 activator: 0; MITF inh: -5; TEAD-YAP block: 8

What do the screens show for `O=C(Nc1ccc(N2CCCN(C(=O)C3CC3)CC2)cc1)c1ccc(-n2cccc2)cc1`?
GPR151 activ: 2; FBW7 activator: 0; MITF inh: 9; TEAD-YAP block: 33*

Results for CCN(CC)S(=O)(=O)c1cccc(C(=O)Nc2nc(COc3ccccc3)cs2)c1 ?
GPR151 activ: 1; FBW7 activator: 0; MITF inh: 2; TEAD-YAP block: 32*

Results for S=c1[nH]nc(-c2ccc(Cl)cc2)n1-c1ccccc1 ?
GPR151 activ: -2; FBW7 activator: 0; MITF inh: 12; TEAD-YAP block: 15

How did COc1ccccc1C(=O)NC(=S)Nc1ccccc1C(=O)O do in these assays?
GPR151 activ: -2; FBW7 activator: 0; MITF inh: -4; TEAD-YAP block: 22

What do the screens show for `Cc1c(C#N)c(NC(=O)CCl)n(Cc2ccco2)c1C`?
GPR151 activ: 0; FBW7 activator: 0; MITF inh: -14; TEAD-YAP block: 32*

Results for c1ccc(OCCNc2ncnc3nc(Nc4nccc5ccccc45)[nH]c23)cc1 ?
GPR151 activ: 2; FBW7 activator: 0; MITF inh: 14; TEAD-YAP block: -2

Results for COc1ccccc1-n1c(SCC(=O)Nc2nc(C)cs2)nnc1-c1ccncc1 ?
GPR151 activ: 1; FBW7 activator: 0; MITF inh: -7; TEAD-YAP block: 51*

How did COc1ccc(-c2nc(NCCCN3CCCC3=O)c3ncn(-c4ccccc4)c3n2)cn1 do in these assays?
GPR151 activ: 3; FBW7 activator: 0; MITF inh: -1; TEAD-YAP block: 55*

Results for COc1cccc2cc(-c3cc4cccc(OC)c4oc3=O)c(=O)oc12 ?
GPR151 activ: 1; FBW7 activator: 0; MITF inh: 4; TEAD-YAP block: 11

Results for COc1ccc(C(Nc2ccccn2)c2ccc3cccnc3c2O)cc1 (centres undefined) ?
GPR151 activ: 1; FBW7 activator: -1; MITF inh: 36; TEAD-YAP block: 86*

What do the screens show for `COc1ccc(S(=O)(=O)Oc2ccc(C=O)cc2OC)cc1`?
GPR151 activ: -1; FBW7 activator: 0; MITF inh: 7; TEAD-YAP block: 47*

Results for CCCC(=O)NC(c1ccccc1OC)c1ccc2cccnc2c1O (centres undefined) ?
GPR151 activ: -1; FBW7 activator: -2; MITF inh: 34; TEAD-YAP block: 76*

What do the screens show for `Cc1ccnc(NC(c2ccc3cccnc3c2O)c2sccc2C)c1` (centres undefined)?
GPR151 activ: 0; FBW7 activator: -1; MITF inh: 22; TEAD-YAP block: 30

Results for COc1cc(Nc2nc(C)cc(Nc3ccccc3)n2)cc(OC)c1OC ?
GPR151 activ: 3; FBW7 activator: 0; MITF inh: 5; TEAD-YAP block: 46*

What do the screens show for `COCCNc1ccnc2c(-c3cccc(Cl)c3)cnn12`?
GPR151 activ: 0; FBW7 activator: 0; MITF inh: 11; TEAD-YAP block: -2

How did COCCN(C(=S)Nc1cccc(C(F)(F)F)c1)C1CCN(C(C)=O)CC1 do in these assays?
GPR151 activ: -1; FBW7 activator: 1; MITF inh: -3; TEAD-YAP block: 11

Results for COc1cc(OC)c(C2C(C(=O)OC3CCCCC3)=C(C)NC3=C2C(=O)CC(C)(C)C3)cc1OC (centres undefined) ?
GPR151 activ: 0; FBW7 activator: 0; MITF inh: -4; TEAD-YAP block: 5

Results for COc1cc(/C=N/O)ccc1OCc1ccccc1F ?
GPR151 activ: -4; FBW7 activator: 0; MITF inh: -13; TEAD-YAP block: 38*

What do the screens show for `CCCOc1ccc(C2C(=O)N(C3CCCCCC3)CC(=O)N2Cc2ccccc2Cl)cc1OC` (centres undefined)?
GPR151 activ: -1; FBW7 activator: 0; MITF inh: 9; TEAD-YAP block: -2

What do the screens show for `Clc1ccc(Nc2ncnc3c2cnn3-c2ccccc2)cc1`?
GPR151 activ: 0; FBW7 activator: 0; MITF inh: -5; TEAD-YAP block: -18

Results for Cc1cc(C(=O)COC(=O)c2ccccc2[N+](=O)[O-])c(C)n1CC(F)(F)F ?
GPR151 activ: -11; FBW7 activator: 0; MITF inh: 5; TEAD-YAP block: 95*

How did COCCn1ccc2c(OCC(=O)Nc3ccc(C)cc3)cccc2c1=O do in these assays?
GPR151 activ: -1; FBW7 activator: 0; MITF inh: 1; TEAD-YAP block: -2

How did O=C(COc1ccc(Br)cc1)OCc1ccccc1 do in these assays?
GPR151 activ: -1; FBW7 activator: 1.9*; MITF inh: 7; TEAD-YAP block: -4

How did CC(=O)N1CCN(Cc2ccc3c(c2)CN(C(=O)c2csc(C)n2)CCO3)CC1 do in these assays?
GPR151 activ: 0; FBW7 activator: 0; MITF inh: 8; TEAD-YAP block: -7

Results for COc1ccc(C(=O)/C=C/Nc2ccc(O)cc2C)cc1OC ?
GPR151 activ: -1; FBW7 activator: 0; MITF inh: 7; TEAD-YAP block: -14

Results for CN1C(=O)S/C(=C/c2ccc(OCc3cccc(C(=O)O)c3)cc2)C1=O ?
GPR151 activ: 2; FBW7 activator: 1; MITF inh: 11; TEAD-YAP block: -30

Results for O=C(Cc1noc2ccccc12)Nc1cccc(-c2ccc(N3CCCC3)nn2)c1 ?
GPR151 activ: 0; FBW7 activator: 0; MITF inh: 6; TEAD-YAP block: 48*

Results for O=C(/C=C/c1ccc([N+](=O)[O-])cc1)Nn1c(-c2ccc(Br)cc2)nc2ccccc2c1=O ?
GPR151 activ: -1; FBW7 activator: 0; MITF inh: 9; TEAD-YAP block: 7
